Sampled rows, rich in hits. Any-hit rate of the full collection: about 5.4%.
ALR H2O2 inh: inhibitors of human sulfhydryl oxidase ALR. P55789. purified ALR, DTT oxidation, H2O2 HRP-luminol luminescence. inhibition, % (test concentration not listed). hit rate 3.8% among 290,000;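 active = mean replicate inhibition above about 79%, with every replicate also reaching it, limit read from the data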
A3A deaminase: inhibitors of human APOBEC3A DNA deaminase. P31941. recombinant A3A, FAM/TAMRA ssDNA deamination fluorescence. inhibition, % at 20 µM. hit rate 0.41% among 330,000. AID 493011;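 active = at least 40% inhibition at 20 µM here, with at most 30% in a related deaminase screen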
Target sequence (P31941 whole entry, looked up): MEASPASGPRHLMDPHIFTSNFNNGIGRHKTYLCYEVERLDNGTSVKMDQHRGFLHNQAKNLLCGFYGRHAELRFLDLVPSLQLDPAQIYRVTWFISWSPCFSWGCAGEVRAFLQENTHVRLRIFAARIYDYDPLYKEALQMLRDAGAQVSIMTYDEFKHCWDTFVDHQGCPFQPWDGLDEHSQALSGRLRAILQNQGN
PHOSPHO1 block: blocks human PHOSPHO1 phosphatase activity | inhibition, % at 13.3 µM | hit rate 1.1% among 290,000 | AID 1565 | Q8TCT1 | recombinant PHOSPHO1, absorbance phosphatase assay; in the data active = inhibition above about 60%
Target sequence (Q8TCT1 whole entry, looked up): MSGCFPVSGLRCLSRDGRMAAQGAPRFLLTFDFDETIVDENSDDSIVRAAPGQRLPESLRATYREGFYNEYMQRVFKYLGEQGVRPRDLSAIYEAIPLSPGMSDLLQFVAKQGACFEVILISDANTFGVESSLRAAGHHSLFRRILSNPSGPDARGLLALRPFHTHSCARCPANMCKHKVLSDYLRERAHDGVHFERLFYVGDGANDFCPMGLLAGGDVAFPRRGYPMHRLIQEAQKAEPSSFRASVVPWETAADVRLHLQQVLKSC
A3G deaminase: inhibitors of human APOBEC3G DNA deaminase; Q9HC16; recombinant A3G, ssDNA deamination FAM/TAMRA fluorescence; inhibition, % at 20 µM; hit rate 0.28% among 330,000;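 active = inhibition of at least 40% at 20 µM, with no more than 30% in the related APOBEC3A deaminase screen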
rCAG RNA binder: molecules binding r(CAG) RNA repeats | inhibition, % at 3 µM | r(CAG) RNA repeat, TO-PRO-1 dye displacement fluorescence | hit rate 1.3% among 370,000 | AID 651821;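 active = inhibition above the plate cutoff, the mean of all test compounds on that plate plus 3 SD, cut at about 35% in these data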;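 also: higher means more dye released from RNA so lower well fluorescence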
aDG glyco up: increases alpha dystroglycan glycosylation | Pro5-aDG cells, alpha-DG glycosylation AlphaScreen (IIH6); 0% Pro5, 100% B10-LARGE cell signal | activation, % at 10 µM | AID 624168 | hit rate 0.22% among 360,000;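 active = activation of at least 8% versus controls, or a plate z-score of at least 8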;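 also: Pro5 are CHO cells carrying HIG-tagged alpha-DG that lacks glycosylation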
rCAG binder conf: r(CAG) RNA repeat binding, confirmation; TO-PRO-1 dye displacement fluorescence; inhibition, % at 3 µM; hit rate 70% among 4,300; shares compounds with rCAG RNA binder; AID 652065;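 active = inhibition above a per-plate cutoff, the mean inhibition of sample wells plus 3 SD, cut at about 35% in these data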;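 also: loss of TO-PRO-1 fluorescence as compound displaces dye from 1x1 AA loop RNA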
DNA CAG counter: DNA CAG dye complex inhibition counter-screen; shares compounds with rCAG RNA binder; hit rate 94% among 4,300; d(CAG) DNA oligo TO-PRO-1 dye displacement, fluorescence; inhibition, % at 3 µM; AID 652068;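 active = inhibition above its plate's cutoff, the mean test-well inhibition plus 3 SD, cut at about 4.8% in these data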;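 also: hits displace the dye from DNA and so lower well fluorescence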
DNA CAG DR: counter-screen for rCAG binders: inhibitors of DNA CAG TO-PRO-1 complex | shares compounds with rCAG RNA binder | DNA CAG/GTC duplex TO-PRO-1 dye displacement fluorescence | IC50, µM | hit rate 20% among 250 | AID 686960; in the data active = IC50 below about 10 µM
Large screens that a line does not name were inactive (follow-up assays come after a bar, where shown).

Cc1[nH]n(-c2ccccc2)c(=O)c1N=Nc1c(O)cc(S(=O)(=O)N(C)C)c2ccccc12	rCAG RNA binder 42 (no result: PHOSPHO1 block) | rCAG binder conf 89 | DNA CAG counter 67
O[C@@H](Cc1ccccc1)[C@@H](/C=C/c1ccccc1)N(Cc1ccccc1)Cc1ccccc1	none (no result: ALR H2O2 inh, A3A deaminase, PHOSPHO1 block, A3G deaminase, aDG glyco up)
Cn1cc(CC(=O)Nc2ccc(Nc3cccnc3)cc2)c2ccccc21	none (no result: ALR H2O2 inh, A3A deaminase, PHOSPHO1 block, A3G deaminase, aDG glyco up)
COc1ccccc1NC(=O)/C(C#N)=C/c1cccnc1	none
CCOc1ccc(S(=O)(=O)NCCCl)cc1	none
COc1ccc2c(c1)c(=O)oc1cc(OCC(=O)N3CCCC(C)C3)ccc12 (configuration not stated)	none
O=c1c2ccccc2c(/C=N/n2cnnc2)c(O)n1-c1ccccc1	none
Cc1noc(NS(=O)(=O)c2ccc(NC(=O)Nc3ccc(Cl)c(Cl)c3)cc2)c1C	rCAG RNA binder 91 | rCAG binder conf 83 | DNA CAG counter 53
CC1CCc2c(sc3nc(CN4CCOCC4)nc(NS(=O)(=O)c4cccc([N+](=O)[O-])c4)c23)C1 (configuration not stated)	rCAG RNA binder 62.1 | rCAG binder conf 70.8 | DNA CAG counter 27.7 | DNA CAG DR inactive
CCOC(=O)Cn1cc(CN2CCS(=O)(=O)N(Cc3ccc(OC)cc3)C(C(=O)OC)C2)nn1 (configuration not stated)	none (no result: ALR H2O2 inh, A3A deaminase, PHOSPHO1 block, A3G deaminase, aDG glyco up)
CCOC(=O)C1CCCN(C2=NC(=O)/C(=C/c3ccc(OC)cc3)S2)C1 (configuration not stated)	none
O=C(CN1c2ccccc2Sc2ccccc21)NNC(=S)Nc1ccc(Cl)cc1Cl	rCAG RNA binder 64 | rCAG binder conf 60 | DNA CAG counter 34
CCCCn1c(N)c(N(CC(C)C)C(=O)Cc2ccc(S(=O)(=O)N3CCOCC3)s2)c(=O)[nH]c1=O	none (no result: ALR H2O2 inh, A3A deaminase, PHOSPHO1 block, A3G deaminase)
O=C(CCN1CCN(c2ccccc2F)CC1)Nc1ccccc1F	none
O=C(NCC(c1cccs1)N1CCOCC1)c1ccccc1NS(=O)(=O)c1ccc(Cl)cc1 (configuration not stated)	rCAG RNA binder 50.4 | rCAG binder conf 61.1 | DNA CAG counter 22.6
O=C(CNS(=O)(=O)c1ccccc1)N1CCN(c2ccccn2)CC1	none (no result: ALR H2O2 inh, A3A deaminase, PHOSPHO1 block, A3G deaminase, aDG glyco up)
O=[N+]([O-])c1cc2no[n+]([O-])c2cc1N1CCCCC1	rCAG RNA binder 44 (no result: ALR H2O2 inh, A3A deaminase, PHOSPHO1 block, A3G deaminase) | rCAG binder conf inactive | DNA CAG counter inactive
COc1ccc(-c2cccc(NS(=O)(=O)c3ccccc3[N+](=O)[O-])c2)nn1	none (no result: PHOSPHO1 block)
O=C(O)c1cc(-c2cccc(Cl)c2)nc2nc(N3CCCCC3)sc12	rCAG RNA binder 46 (no result: ALR H2O2 inh) | rCAG binder conf 47 | DNA CAG counter 12 | DNA CAG DR inactive
CCCCN1CCCOc2cc(Br)ccc2S1(=O)=O	none (no result: ALR H2O2 inh, A3A deaminase, PHOSPHO1 block, A3G deaminase, aDG glyco up)
O=C(NCc1ccccc1F)C1CCC(CNS(=O)(=O)c2cccc3cccnc23)CC1 (configuration not stated)	none (no result: ALR H2O2 inh, A3A deaminase, PHOSPHO1 block, A3G deaminase, aDG glyco up)
O=S1(=O)c2c(NCc3ccco3)cccc2Oc2ccccc2CN1Cc1cn(Cc2ccc(F)cc2)nn1	none (no result: ALR H2O2 inh, A3A deaminase, PHOSPHO1 block, A3G deaminase, aDG glyco up)
O=C(CSc1ccc(-c2ccccn2)nn1)N1CCc2ccccc21	none
Cc1csc(NC(=O)c2ccc(COc3cccc(F)c3)o2)n1	none (no result: ALR H2O2 inh, A3A deaminase, PHOSPHO1 block, A3G deaminase, aDG glyco up)
Cc1ccc(C)c(NS(=O)(=O)c2ccc3c(c2)NC(=O)CCS3)c1	none
Cc1ccc(Cc2c(-c3ccc(C)cc3)nc3c(C)cc(Br)cn23)cc1	rCAG RNA binder 41 (no result: ALR H2O2 inh, A3A deaminase, PHOSPHO1 block, A3G deaminase) | rCAG binder conf inactive | DNA CAG counter 6.3
CCN(CC)c1ccc(C=Nn2c(C)nnc2C)cc1	none (no result: ALR H2O2 inh, A3A deaminase, PHOSPHO1 block, A3G deaminase, aDG glyco up)
CCOC(=O)N1CCN(C(=O)C(CC)c2ccccc2)CC1 (configuration not stated)	rCAG RNA binder 39 | rCAG binder conf inactive | DNA CAG counter inactive
